# Assay results from ChEMBL document CHEMBL3988442, “University of Dundee, Small-Polar-MMV Screening Library” (2021).
# Target: AMP-activated protein kinase, AMPK (Homo sapiens) (UniProt P54646+O43741+P54619+Q9UGJ0+Q9Y478+Q13131+Q9UGI9)
# Experiment: AMP-dependent Kinase enzyme assay. An in vitro enzyme assay that detects ADP turnover that is directly proportional to AMPK activity. This uses naive AMPK that is activated during the assay with MK-8722
# Format: functional
# Design: scale not given: direction of the effect not stated beside the values
# Conditions: 30 µM
row,Structure (SMILES),Percent Effect
1,Cc1c(C(=O)NCCCS(C)(=O)=O)cccc1-c1ccccn1,10.6%
2,CS(=O)(=O)CCN1CCSCC1c1ccc(Cl)cc1 (stereo not given),-2.02%
3,CCCN1CCC(N2CCC(Cn3cc(C4CC4)nn3)CC2)CC1,2.68%
4,Cc1nn(C)c(C)c1C1COCCN1C(=O)CC(C)(C)C (stereo not given),-3.31%
5,Cc1cnn(CCNCC(=O)N2CCN(c3ccccc3)CC2)c1,-5.8%
6,CCCn1cc(NC(=O)Nc2ccc(F)c(C(=O)NC)c2)cn1,8.23%
7,CC(C)(C)CC(NC(=O)N1CCS(=O)(=O)CC1)C(F)(F)F (stereo not given),-0.804%
8,Fc1cc(CCNc2ccc3nccn3n2)c2c(c1)COCO2,17.6%
9,Cc1ccc(S(C)(=O)=O)cc1NCC(=O)NCCC1=CCCCC1,0.0953%
10,NC(=O)C1(Cc2ccccc2-c2cncnc2)CCCNC1 (stereo not given),3.1%
11,CC1(C)CN(c2cc(C3CC3)ncn2)C[C@]1(C)O,30.7%
12,Cc1nnc(-c2cccc(C#N)c2)n1C1CCN(C2CC2)C1=O (stereo not given),-1.74%
13,CCc1ccc2nc(C)cc(C(=O)N[C@@H]3CNC[C@H]3O)c2c1,0.636%
14,COc1cc(NC2CCCN(c3ncccc3C#N)C2)cc(OC)c1 (stereo not given),-37.2%
15,Cc1sc(C(=O)N(C)S(C)(=O)=O)cc1-c1ccc(F)cc1,-2.1%
16,c1csc(CN(Cc2ccsc2)CC2CCCO2)n1 (stereo not given),5.59%
17,O=C(NC1CCCCC1)N1CCC(n2cc(-c3ccccn3)nn2)CC1,-1.68%
18,COC(=O)N1CCCCC1C(=O)N1CCC(c2ccncc2)CC1 (stereo not given),1.07%
19,CC(Cn1ccnc1)NC(=O)NCCN1CCCCCC1=O (stereo not given),0.204%
20,COC(=O)c1ccc(N(C(=O)c2ccncc2)C(C)C)c(C)c1,-1.62%
